GSIS activator = primary screen for activators of insulin secretion dependent on glucose, INS-1E cells, GLuc reporter luminescence. AID 743287. hit rate 0.61% among 370,000. activation, % at 16.6 µM. INS-1E GLuc reporter insulin secretion, 2-3 h;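 active = lowest replicate activation of at least 40%, so every replicate reaches that level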
AF4-AF9 inh = inhibitors of human MLL-AF4/AF9 interaction; P42568; AlphaScreen, biotin-AF4 peptide binding to FLAG-AF9; inhibition, % at 10 µM; hit rate 0.47% among 350,000; AID 651704;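 active = every replicate reaching a set inhibition limit, whatever the replicate mean, cut at about 25% in these data; inconclusive = mean inhibition reaches that limit but some replicates miss it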
RAD54 inh = inhibitors of human RAD54 branch migration | AID 602329 | hit rate 0.14% among 360,000 | inhibition, % at 10.4 µM | RAD54 Holliday junction branch migration, FAM/BHQ fluorescence | Q92698;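 active = mean normalized replicate activity at least 40 and at least half of replicates scoring 40 or more; inconclusive = only one of the two criteria met; inactive = mean below 40 and under half of replicates reaching 40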;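 also: inhibitors cause a drop in the FAM fluorescence signal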
Target sequence (Q92698 whole entry, looked up): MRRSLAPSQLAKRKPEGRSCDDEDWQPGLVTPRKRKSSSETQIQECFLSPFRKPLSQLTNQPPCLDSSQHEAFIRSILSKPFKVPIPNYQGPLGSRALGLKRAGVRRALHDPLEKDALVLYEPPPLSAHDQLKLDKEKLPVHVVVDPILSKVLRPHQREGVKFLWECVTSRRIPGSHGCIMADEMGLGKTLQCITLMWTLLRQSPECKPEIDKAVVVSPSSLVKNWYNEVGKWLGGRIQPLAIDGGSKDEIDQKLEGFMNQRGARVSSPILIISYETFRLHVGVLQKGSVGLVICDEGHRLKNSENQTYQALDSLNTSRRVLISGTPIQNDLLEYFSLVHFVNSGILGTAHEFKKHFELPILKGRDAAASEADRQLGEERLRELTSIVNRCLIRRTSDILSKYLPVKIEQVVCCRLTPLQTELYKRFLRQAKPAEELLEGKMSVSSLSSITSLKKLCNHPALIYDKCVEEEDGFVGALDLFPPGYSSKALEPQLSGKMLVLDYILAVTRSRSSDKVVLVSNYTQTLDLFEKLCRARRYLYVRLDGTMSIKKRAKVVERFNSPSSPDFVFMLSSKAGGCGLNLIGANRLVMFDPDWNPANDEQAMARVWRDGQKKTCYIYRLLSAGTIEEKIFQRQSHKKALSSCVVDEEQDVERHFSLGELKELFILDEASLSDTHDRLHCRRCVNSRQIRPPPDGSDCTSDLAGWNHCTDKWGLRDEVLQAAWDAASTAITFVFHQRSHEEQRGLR
dFosB activator = enhances mouse delta FosB homodimer DNA binding; P13346; purified delta FosB, TAMRA-CDK5 oligo fluorescence polarization; percent of positive-control signal above neutral wells; activation, % at 25 µM; hit rate 0.99% among 340,000; AID 493131;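 active = mean activation above about 17%, with every replicate also reaching it, limit read from the data, passing the limit was not always enough; inconclusive = only one of the two conditions met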
RAD52 anneal inh = RAD52 (human) annealing inhibition; P43351; recombinant RAD52 DNA annealing, FRET fluorescence; inhibition, % at 18.7 µM; hit rate 0.46% among 360,000;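 active = every replicate showing at least 50% inhibition; inconclusive = mean inhibition at least 50% but not in every replicate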
DENV2 CPE = DENV2-induced cell death inhibition. DENV2-infected cells, cytopathic effect rescue, plate reader. CPE inhibition, % at 9.99 µM. hit rate 1.7% among 350,000; in the data active = CPE inhibition above about 20%, passing the limit was not always enough; inconclusive = no clear call, values can overlap the other calls; tested in BHK-21 cells
Of the large screens only hits and unclear results are named; the others gave an inactive call. A selection: hits, their analogues and other compounds. The true share with any hit is near 3.1%.

O=C(NCc1ccccn1)C(=O)NCC1OCCN1S(=O)(=O)c1ccc(Br)cc1 (stereo not drawn)	DENV2 CPE 64
CCOC(=O)C1CCCN(C(=O)C2COc3ccccc3O2)C1 (stereo not drawn)	GSIS activator 42
N/C(=N\OC(=O)COc1ccc(Br)cc1Cl)c1cccnc1	dFosB activator 20 (no result: RAD54 inh)
F[B-](F)(F)COCc1ccccc1Br	GSIS activator 56
O=C(CCN1CCCCC1)c1ccccc1	none
O=C(C[C@H]1CC[C@H](NC(=O)Nc2ccc(C(F)(F)F)cc2)[C@H](CO)O1)NCc1ccccn1	none (no result: dFosB activator)
COc1cccc(S(=O)(=O)N2C[C@@H](O)COC[C@@H]3O[C@H](CC(=O)N4CCCCC4)CC[C@H]32)c1	none (no result: dFosB activator)
CC(C)OC1=CC(=O)OC(c2cccc(Cl)c2)C1 (stereo not drawn)	DENV2 CPE 31 (no result: AF4-AF9 inh, RAD54 inh, dFosB activator)
CCCCNC(=O)c1onc(CSc2cccc(OCC)c2)c1C(=O)O	DENV2 CPE 24 (no result: GSIS activator)
C[C@@H]1CCCCO[C@H](CN(C)C)[C@H](C)CN([C@H](C)CO)C(=O)c2cc(NC(=O)c3ccncc3)ccc2O1	DENV2 CPE 34.3 (no result: dFosB activator)
CC(=O)NCCCC[C@@H]1NC(=O)[C@@H]2C[C@H](C(=O)NCc3ccc(F)cc3)[C@H](c3ccc(O)cc3)N2C1=O	DENV2 CPE 20 (no result: GSIS activator, dFosB activator)
Cc1ccc(S(=O)(=O)N(C)C[C@@H]2OCCCC[C@@H](C)Oc3ccc(NS(=O)(=O)c4cn(C)cn4)cc3C(=O)N([C@H](C)CO)C[C@@H]2C)cc1	none (no result: dFosB activator, DENV2 CPE)
COc1ccc(CN(C)C[C@H]2Oc3c(NC(=O)Nc4ccc(F)cc4)cccc3C(=O)N([C@H](C)CO)C[C@H]2C)cc1	none (no result: dFosB activator)
C[C@@H]1CN([C@@H](C)CO)C(=O)c2cc(NC(=O)CCCN(C)C)ccc2O[C@@H](C)CCCCO[C@@H]1CN(C)C(=O)Cc1ccccc1	DENV2 CPE 64 (no result: dFosB activator)
Cc1cccc(Cn2ccc(-c3ccc(Cl)cc3)c(C#N)c2=O)c1	GSIS activator 95 (no result: AF4-AF9 inh, RAD52 anneal inh, DENV2 CPE)
CC(=O)Nc1cc(-c2cccc(NS(C)(=O)=O)c2)cn2c(-c3cccc(C(C)=O)c3)cnc12	DENV2 CPE 33 (no result: dFosB activator)
COc1ccc(CNC(=O)c2cc(-c3ccc(OC)c(OC)c3)on2)cc1	GSIS activator 78 (no result: AF4-AF9 inh, RAD52 anneal inh, DENV2 CPE)
O=C(C[C@H]1CC[C@H]2[C@@H](COC[C@H](O)CN2C(=O)c2ccncc2)O1)NC1Cc2ccccc2C1	none (no result: dFosB activator)
C[C@@H]1CCCCO[C@H](CN(C)C(=O)Nc2ccccc2)[C@H](C)CN([C@@H](C)CO)C(=O)c2cc(NC(=O)c3ccccc3)ccc2O1	none (no result: dFosB activator)
C[C@H](CO)N1C[C@H](C)[C@H](CN(C)Cc2ccc3c(c2)OCO3)Oc2ccc(NC(=O)Nc3ccc(C(F)(F)F)cc3)cc2CC1=O	DENV2 CPE 54 (no result: dFosB activator)
COc1ccc(S(=O)(=O)N2CCN(CC(=O)NC3CC3)CC2)cc1	DENV2 CPE 23
CCc1nnc(N2C(=O)c3ccccc3C2(O)c2ccccc2)s1 (stereo not drawn)	GSIS activator 42, DENV2 CPE 41
CNCCNC[C@H](Cc1cccc2ccccc12)NCCc1ccccc1	none (no result: DENV2 CPE)
CO[C@H]1CN(C)C(=O)c2cc(NS(=O)(=O)CC(F)(F)F)ccc2OC[C@H](C)N(Cc2nccs2)C[C@H]1C	none (no result: dFosB activator, DENV2 CPE)
COc1ccc(NC(=S)N2CCC(C(=O)c3ccc(F)cc3)CC2)cc1	DENV2 CPE 37
CCCNC(=O)N1C[C@H]2[C@@H](c3ccccc31)[C@H](CO)N2C(=O)c1ccncc1	none (no result: dFosB activator)
C[C@@H]1CN([C@@H](C)CO)C(=O)c2cc(NS(=O)(=O)c3cccs3)ccc2O[C@@H](C)CCCCO[C@H]1CN(C)Cc1ccccc1	DENV2 CPE 42 (no result: RAD54 inh, dFosB activator)
CO[C@H]1CN(C)C(=O)c2cc(NS(=O)(=O)CC(F)(F)F)ccc2OC[C@@H](C)N(Cc2nccs2)C[C@H]1C	none (no result: dFosB activator)
CCN1CCN(CCCNC(=O)C2CCN(c3nnc(-n4cccc4)s3)CC2)CC1	none
O=C(Cn1c(O)c(/C=C2\C=Nc3ccccc32)sc1=O)N1CCOCC1	none (no result: RAD54 inh)
CN(C)c1ccc(Nc2nc(N)c([N+](=O)[O-])c(N3CCOCC3)n2)cc1	AF4-AF9 inh 30 (no result: RAD54 inh)
COc1cccc(-c2ccc(SCc3ccccn3)nn2)c1	none (no result: RAD54 inh, DENV2 CPE)
COc1ccc(C(=O)c2ccc(Br)cc2)cc1	GSIS activator 84 (no result: AF4-AF9 inh, RAD52 anneal inh, DENV2 CPE)
COC(=O)C1=C(C)N(Cc2cccc(C(F)(F)F)c2)C(=NCc2ccccc2C(F)(F)F)NC1c1cccc(F)c1 (stereo not drawn)	GSIS activator 166.4 (no result: AF4-AF9 inh, RAD54 inh, dFosB activator)
C[C@H]1CN([C@@H](C)CO)C(=O)c2cc(NC(=O)CCCN(C)C)ccc2O[C@@H]1CN(C)S(=O)(=O)c1ccc(Cl)cc1	DENV2 CPE active (no result: dFosB activator)
COC(=O)[C@@]12CCCN1[C@H](c1ccc(-c3ccc(F)cc3)cc1)[C@H]1C(=O)N(C)C(=O)[C@H]12	none
N#C[C@H]1[C@H](c2ccc(C#Cc3cccnc3)cc2)[C@@H](CO)N1C(=O)NC1CCCC1	none (no result: AF4-AF9 inh, RAD54 inh, dFosB activator, RAD52 anneal inh, DENV2 CPE)
CC(=O)N(C)C[C@H]1Oc2ccccc2CC(=O)N(C)C[C@@H]1C	none (no result: AF4-AF9 inh, RAD54 inh, dFosB activator, RAD52 anneal inh, DENV2 CPE)
